Results as given in publication PMC4336329 (PLoS ONE, 2015).
Among all 310,000 compounds or so, about 14,000 (4.5%) showed an effect of 50% or more. The effect is printed as a negative number. Only a selection was taken, and strong results are over-represented in it overall.

Target: human ether-à-go-go-related gene (hERG) potassium channel (human, UniProt Q12809)
Assay: primary screen, population patch clamp on CHO cells stably expressing hERG; higher = less effect of the substance
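Note: peak tail current of the secondary pulse compared with the same well before compound.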

Chain of human ether-à-go-go-related gene (hERG) potassium channel (Q12809 whole entry, looked up): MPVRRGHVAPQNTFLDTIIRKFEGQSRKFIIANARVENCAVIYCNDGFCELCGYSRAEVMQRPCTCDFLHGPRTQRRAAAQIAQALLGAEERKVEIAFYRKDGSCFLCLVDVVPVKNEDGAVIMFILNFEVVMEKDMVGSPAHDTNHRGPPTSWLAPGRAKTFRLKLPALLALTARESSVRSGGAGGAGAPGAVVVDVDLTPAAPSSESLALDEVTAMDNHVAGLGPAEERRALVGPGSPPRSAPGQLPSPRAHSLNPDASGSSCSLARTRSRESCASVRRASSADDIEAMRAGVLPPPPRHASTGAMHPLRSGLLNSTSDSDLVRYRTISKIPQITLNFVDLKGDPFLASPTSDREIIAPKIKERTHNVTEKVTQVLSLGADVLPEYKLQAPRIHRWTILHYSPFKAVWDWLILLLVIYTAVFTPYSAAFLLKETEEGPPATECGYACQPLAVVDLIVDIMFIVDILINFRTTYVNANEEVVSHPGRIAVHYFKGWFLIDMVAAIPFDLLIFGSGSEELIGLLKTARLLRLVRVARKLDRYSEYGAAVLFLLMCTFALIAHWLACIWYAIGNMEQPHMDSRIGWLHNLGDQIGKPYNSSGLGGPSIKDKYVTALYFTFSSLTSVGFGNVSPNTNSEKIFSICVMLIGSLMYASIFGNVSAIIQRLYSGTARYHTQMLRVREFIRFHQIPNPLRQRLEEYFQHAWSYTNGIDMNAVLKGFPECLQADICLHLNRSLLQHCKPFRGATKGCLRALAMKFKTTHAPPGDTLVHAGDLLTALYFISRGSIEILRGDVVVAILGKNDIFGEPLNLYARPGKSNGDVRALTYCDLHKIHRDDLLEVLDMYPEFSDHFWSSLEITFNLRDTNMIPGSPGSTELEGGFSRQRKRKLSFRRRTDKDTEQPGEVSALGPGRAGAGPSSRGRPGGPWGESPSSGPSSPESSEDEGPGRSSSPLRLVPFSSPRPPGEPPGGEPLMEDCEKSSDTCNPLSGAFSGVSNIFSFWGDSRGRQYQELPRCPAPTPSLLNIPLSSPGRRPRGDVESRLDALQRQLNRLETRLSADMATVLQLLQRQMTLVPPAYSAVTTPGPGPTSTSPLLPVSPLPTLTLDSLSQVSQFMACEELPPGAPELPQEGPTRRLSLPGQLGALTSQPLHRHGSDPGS

First: CC(C)Oc1cccc(-c2nnc(SCC(=O)Nc3ccc4c(c3)OCCO4)n2N)c1
Second: Cc1ccccc1C(=O)N1CCC(C(=O)Nc2ccc3c(c2)OCCO3)CC1
The “hERG current change (%, negative = inhibition) at 10uM” value of the first is lower: -8.81% for the first, 5.7% for the second.

Going from O=C(CSc1nnc(-c2ccc(O)cc2)n1Cc1ccco1)c1cccs1 to O=C(CSc1nnc(CNC(=O)c2cccs2)o1)Nc1ccc(Cl)cc1, the “hERG current change (%, negative = inhibition) at 10uM” value rises from -14.9% to -4.26%.

Compared with O=C(COC(=O)c1cccc(F)c1)NC(=O)NC1CCCC1, COc1ccc(CNC(=O)COC(=O)c2ccc3ncsc3c2)cc1OC is higher in “hERG current change (%, negative = inhibition) at 10uM” value: 5.55% for the first, 14.5% for the second.

Compared with COCCCN(C(=O)c1cc(C)oc1C)c1c(N)n(CC(C)C)c(=O)[nH]c1=O, CCSCCOC(=O)C1=C(C)NC(=O)NC1c1ccc2c(c1)OCO2 (stereo not drawn) is lower in “hERG current change (%, negative = inhibition) at 10uM” value: 7.78% for the first, -13.4% for the second.

First: Cc1ccccc1OCCOc1cccc(/C=N/NC(=O)Cc2nnc(N)s2)c1
Second: Cc1ccccc1OCCOC(=O)c1nc2nccc(C)n2n1
The “hERG current change (%, negative = inhibition) at 10uM” value of the first is higher: 14.2% for the first, -14.1% for the second.

Going from CC1(C)Oc2ccc(C(=O)N3CCOCC3)cc2N(CC(=O)N2CCOCC2)C1=O to O=C(Nc1ccc2c(c1)OCCO2)C1CCN(C(=O)c2ccc([N+](=O)[O-])cc2)CC1, the “hERG current change (%, negative = inhibition) at 10uM” value falls from 18.7% to -65.6%.

First: Cc1ccc(CC2C(=O)N(c3cc(Cl)ccn3)C(=O)C2C)cc1 (stereo not drawn)
Second: Cc1ccc(CNC(=O)C2CCN(S(=O)(=O)c3ccc(Br)s3)CC2)cc1
The “hERG current change (%, negative = inhibition) at 10uM” value of the first is lower: -9.63% for the first, 3.77% for the second.

Compared with COc1cccc(C2=NOC(C(=O)Nc3ccc(OC)c(OC)c3)C2)c1 (stereo not drawn), COc1ccc(OC)c(C2=Nn3c(nnc3-c3cc(C)[nH]n3)SC2)c1 is lower in “hERG current change (%, negative = inhibition) at 10uM” value: -11.8% for the first, -19.7% for the second.

Going from Cn1c(SCc2c(F)cccc2Cl)nc2c(c1=O)SCC2 to COc1cc(CNCCN(C)C)ccc1OCc1c(F)cccc1Cl.Cl, the “hERG current change (%, negative = inhibition) at 10uM” value falls from 6.6% to -19.6%.

First: COc1ccc(C(c2nnnn2Cc2cccs2)N2CCN(c3ccc(F)cc3)CC2)cc1OC (stereo not drawn)
Second: Fc1ccc(C(c2nnnn2Cc2cccs2)N2CCN(c3ccccc3)CC2)cc1 (stereo not drawn)
The “hERG current change (%, negative = inhibition) at 10uM” value of the first is lower: -69.4% for the first, -21.3% for the second.

Compared with COc1ccc(C(c2nnnn2Cc2cccs2)N2CCN(c3ccccc3F)CC2)cc1 (stereo not drawn), COc1ccc(C2=Nn3c(nnc3-c3ccccn3)SC2)cc1 is lower in “hERG current change (%, negative = inhibition) at 10uM” value: 4.04% for the first, -34.3% for the second.

Going from CC(=O)Nc1ccc(Oc2cc(C#N)c(C#N)cc2N2CCOCC2)cc1 to COc1cc(CNCCN2CCOCC2)ccc1OCc1cccc(Cl)c1.Cl, the “hERG current change (%, negative = inhibition) at 10uM” value falls from -16.9% to -63.2%.

Compared with Nc1ccccc1SC1CC(=O)N(c2ccc3c(c2)OCO3)C1=O (stereo not drawn), O=C(Cc1ccc([N+](=O)[O-])cc1)Nc1ccc2c(c1)OCO2 is lower in “hERG current change (%, negative = inhibition) at 10uM” value: 14.7% for the first, -13.9% for the second.

Going from COc1ccc(C2=Nn3c(nnc3-c3cc(C)[nH]n3)SC2)cc1 to Cc1cc(-c2nnc3n2N=C(c2ccc(F)cc2)CS3)n[nH]1, the “hERG current change (%, negative = inhibition) at 10uM” value rises from -64% to -60.3%.

Compared with Cc1cc(-c2nnc3n2N=C(c2ccccc2)CS3)n[nH]1, Cc1cc(-c2nnc3n2N=C(c2ccc(-c4ccccc4)cc2)CS3)n[nH]1 is higher in “hERG current change (%, negative = inhibition) at 10uM” value: -22.7% for the first, -15.7% for the second.

Compared with COc1ccc(C2=Nn3c(nnc3-c3ccncc3)SC2)cc1, COc1ccc(C2=Nn3c(nnc3-c3ccc(OC)cc3)SC2)cc1 is lower in “hERG current change (%, negative = inhibition) at 10uM” value: -41.1% for the first, -55% for the second.

First: CCOc1ccc(C2=Nn3c(nnc3-c3ccccc3OC)SC2)cc1
Second: CCOc1ccc(C2=Nn3c(nnc3-c3ccc(OC)cc3)SC2)cc1
The “hERG current change (%, negative = inhibition) at 10uM” value of the first is lower: -63.4% for the first, -16% for the second.

Going from Br.COc1ccc(C2=Nn3c(C)nnc3SC2)cc1 to CCOc1ccc(-c2nnc3n2N=C(c2ccc(OC)cc2)CS3)cc1, the “hERG current change (%, negative = inhibition) at 10uM” value rises from 0.091% to 0.919%.

First: O=C(Cn1cc2c(n1)CCCCC2)NCc1ccccn1
Second: CCOC(=O)c1c(NC(=S)Nc2ccccc2)sc2c1CCCCC2
The “hERG current change (%, negative = inhibition) at 10uM” value of the first is lower: -2.69% for the first, 17.3% for the second.

Compared with CCOc1cc(C(=O)N2CCC3(CC2)OCCO3)cc(OCC)c1OCC, COc1cc(CNCCN2CCOCC2)ccc1OCC(=O)NC(C)(C)C.Cl is higher in “hERG current change (%, negative = inhibition) at 10uM” value: -12.5% for the first, 6.17% for the second.

First: CCOC(=O)N1CCN(CC(=O)N2c3ccccc3CC2C)CC1.O=C(O)C(=O)O (stereo not drawn)
Second: CC(=O)c1ccc(N2CCN(C(=O)C3CCN(S(=O)(=O)c4ccc5c(c4)CC(C)N5C(=O)C4CC4)CC3)CC2)cc1 (stereo not drawn)
The “hERG current change (%, negative = inhibition) at 10uM” value of the first is higher: 10.4% for the first, -8.83% for the second.

Going from COC(=O)c1cc2nc(-c3ccccc3)cc(C(F)(F)F)n2n1 to CC(=O)Nc1nc(C)c(Cc2ccccc2)c(=O)[nH]1, the “hERG current change (%, negative = inhibition) at 10uM” value falls from 19.7% to -1.04%.

CCOc1ccc(S(=O)(=O)/N=C(\N)c2ccccc2)cc1 and COc1ccc(C/C(N)=N/OC(=O)Cc2ccccc2)cc1 are the same in “hERG current change (%, negative = inhibition) at 10uM” value: -7.03% for the first, -7.03% for the second.

Going from CCCCCCCC(=O)Nc1cc(C(=O)NCc2ccc(C)cc2)ccc1N1CCC2(CC1)CC(c1cccc(Br)c1)=NO2 to C=C(C)C(=O)N1CC2(CC(c3cccc(NC(=O)/C=C\C=C/C)c3)=NO2)C[C@H]1C(N)=O (stereo partly drawn), the “hERG current change (%, negative = inhibition) at 10uM” value falls from 2.8% to 0.942%.

Compared with Cc1cccc(C(=O)N(NC(=O)Oc2ccccc2)C(C)(C)C)c1, CSCCC(NC(=O)c1ccco1)C(=O)NCC(c1ccccc1)N(C)C (stereo not drawn) is higher in “hERG current change (%, negative = inhibition) at 10uM” value: -13% for the first, -9.02% for the second.

Going from CCc1ccc(NC(=O)CCNS(=O)(=O)c2cccc3nsnc23)cc1 to CNC(=O)c1ccsc1NC(=O)CCS(=O)(=O)c1ccc(Cl)cc1, the “hERG current change (%, negative = inhibition) at 10uM” value falls from -14.9% to -18.1%.

Compared with O=C(Nc1ccc2c(c1)OCCO2)C1CCC1, O=C(Nc1ccc2c(c1)OCO2)C1CCN(S(=O)(=O)c2ccc3c(c2)OCCO3)CC1 is lower in “hERG current change (%, negative = inhibition) at 10uM” value: 7.7% for the first, 7.45% for the second.

First: O=C(Nc1ccc2c(c1)OCO2)C1CCN(C(=O)c2ccc([N+](=O)[O-])cc2)CC1
Second: COc1ccc(C(=O)Nc2ccc(NC(=O)C(C)C)nc2)cc1
The “hERG current change (%, negative = inhibition) at 10uM” value of the first is lower: -84.2% for the first, 18.9% for the second.

Compared with Cn1cnc(S(=O)(=O)NCc2ccccc2)c1, CCOC(=O)c1c(C)n(Cc2ccccc2)c2ccc(O)cc12 is higher in “hERG current change (%, negative = inhibition) at 10uM” value: 2.77% for the first, 4.43% for the second.

Compared with COc1ccccc1NC(=O)C1=C(C)Nc2nnnn2C1c1ccncc1 (stereo not drawn), COc1ccccc1OCCn1c(C)c(C=O)c2ccccc21 is higher in “hERG current change (%, negative = inhibition) at 10uM” value: -12.4% for the first, -2.11% for the second.

Compared with CCOC(=O)c1c(CN(CC)CC)n(-c2ccccc2)c2ccc(O)cc12, CCOC(=O)c1c(C)n(-c2ccccc2)c2ccc(O)cc12 is higher in “hERG current change (%, negative = inhibition) at 10uM” value: -66.7% for the first, 13.8% for the second.

Going from CCOC(=O)c1c(C)n(-c2ccc(F)cc2)c2ccc(O)cc12 to CCOC(=O)c1c(CN2CCOCC2)n(-c2ccccc2)c2ccc(O)cc12, the “hERG current change (%, negative = inhibition) at 10uM” value falls from 16.4% to -69.2%.

Going from CCOC(=O)c1c(CN2CCOCC2)n(-c2ccccc2)c2cc(Br)c(O)c(CN(C)C)c12 to CCOC(=O)c1c(NC(=S)Nc2ccccc2)sc2c1CCN(C)C2, the “hERG current change (%, negative = inhibition) at 10uM” value falls from -42.3% to -74.2%.

First: COc1ccc(S(=O)(=O)N(CC(C)C)C2CCS(=O)(=O)C2)cc1OC (stereo not drawn)
Second: CSc1ccc(S(=O)(=O)NCC(=O)OCC(=O)N2CCCC2=O)cc1[N+](=O)[O-]
The “hERG current change (%, negative = inhibition) at 10uM” value of the first is higher: 4.62% for the first, -9.51% for the second.

Compared with Cc1nn(CC#N)c(=O)n1-c1ccccc1F, Cc1c(Br)c([N+](=O)[O-])nn1CC(=O)N1CCCc2ccccc21 is lower in “hERG current change (%, negative = inhibition) at 10uM” value: 10.8% for the first, 2.48% for the second.

Going from COc1cc(CNCCCN2CCOCC2)cc(Br)c1OCc1ccc(Cl)cc1.Cl to COc1cc(CNCCN2CCOCC2)ccc1OCc1ccc(Cl)cc1.Cl, the “hERG current change (%, negative = inhibition) at 10uM” value falls from -35.5% to -42.1%.

Going from COc1cc(CNCCN2CCOCC2)ccc1OCc1ccc(Cl)cc1Cl.Cl to COc1cc(CNCCN2CCOCC2)ccc1OCc1ccccc1Cl.Cl, the “hERG current change (%, negative = inhibition) at 10uM” value rises from -69.7% to -45.7%.

Compared with COc1cc(CNCCO)cc(Cl)c1OCc1ccc(Cl)cc1Cl.Cl, COc1cc(CNCCN2CCOCC2)ccc1OCc1c(Cl)cccc1Cl.Cl is lower in “hERG current change (%, negative = inhibition) at 10uM” value: -7.34% for the first, -50.6% for the second.

First: O=C1CC2C(=O)NCCN2C(=NC(=O)c2ccc(Cl)cc2)N1 (stereo not drawn)
Second: CCOC(=O)c1c(NC(=S)Nc2ccc(Cl)cc2)sc2c1CCN(C)C2
The “hERG current change (%, negative = inhibition) at 10uM” value of the first is higher: -15.7% for the first, -74.2% for the second.

First: COc1cccc(/C=N/n2c(-c3n[nH]c4c3CCC4)n[nH]c2=S)c1OC
Second: CCOC(=O)c1c(NC(=S)Nc2ccc(OC)cc2)sc2c1CCC2
The “hERG current change (%, negative = inhibition) at 10uM” value of the first is higher: 14.1% for the first, 14% for the second.

First: O=C(NCCCNC(=O)c1ccc(Cl)cc1Cl)c1ccccn1
Second: CCC(C)NC(=O)COc1ccccc1[N+](=O)[O-] (stereo not drawn)
The “hERG current change (%, negative = inhibition) at 10uM” value of the first is lower: -2.08% for the first, 16% for the second.

First: CCOC(=O)c1c(NC(=O)Nc2ccc(F)cc2)sc2c1CCN(C)C2
Second: CCOC(=O)c1c(NC(=O)Nc2ccc(C)cc2)sc2c1CCN(C)C2
The “hERG current change (%, negative = inhibition) at 10uM” value of the first is higher: -26% for the first, -47.6% for the second.

Going from CCOC(=O)c1c(NC(=S)Nc2ccccc2)sc2c1CC(C)(C)SC2 to CCOC(=O)c1c(NC(=S)Nc2ccc(OCC)cc2)sc2c1CCN(C)C2, the “hERG current change (%, negative = inhibition) at 10uM” value falls from -3.74% to -70.4%.

In the case of CCOC(=O)c1c(NC(=S)Nc2ccc(OC)cc2)sc2c1CCCCC2, the “hERG current change (%, negative = inhibition) at 10uM” value is reported as 12.5%.
